Data: article PMC7862700, “An all-to-all approach to the identification of sequence-specific readers for epigenetic DNA modifications on cytosine”

Legend:
Experiment in all cases: DAPPL (digital affinity profiling via proximity ligation, sequencing); 10 mM Tris-HCl pH 7.5, 50 mM NaCl, 1 mM DTT, 4% glycerol, room temperature, 30 min; GST-TFs on glutathione beads, 16-mer random dsDNA library, 0.1% formaldehyde crosslink after washing; high values mean tight binding
Conditions in all cases: protein: recombinant; tags: N-terminal GST; dsDNA, one strand shown
ERG = target: T1, ERG (Homo sapiens, UniProt P11308 1-479)
T1 sequence: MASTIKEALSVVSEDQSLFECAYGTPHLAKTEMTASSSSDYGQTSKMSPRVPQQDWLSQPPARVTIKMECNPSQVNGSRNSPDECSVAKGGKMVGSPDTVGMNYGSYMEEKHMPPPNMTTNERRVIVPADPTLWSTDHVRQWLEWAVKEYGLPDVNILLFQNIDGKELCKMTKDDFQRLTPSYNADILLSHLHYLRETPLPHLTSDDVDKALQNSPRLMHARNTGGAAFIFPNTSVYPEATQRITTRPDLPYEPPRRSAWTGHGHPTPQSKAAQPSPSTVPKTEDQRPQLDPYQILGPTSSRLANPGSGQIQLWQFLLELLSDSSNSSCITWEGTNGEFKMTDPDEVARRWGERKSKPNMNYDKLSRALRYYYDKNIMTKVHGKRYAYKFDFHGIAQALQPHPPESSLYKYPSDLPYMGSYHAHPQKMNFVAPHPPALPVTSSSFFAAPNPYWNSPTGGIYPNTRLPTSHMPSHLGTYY
Summary of the method: (§1)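 Pools were built from human transcription factors expressed in yeast as GST fusions, captured on glutathione beads and DNA-barcoded, along with a tag-only sample. Incubation with 200 nmole of a 16-mer random double-stranded DNA library lasted 30 min at room temperature in Tris/NaCl/DTT/glycerol buffer, and was followed by washing, 0.1% formaldehyde crosslinking, proximity ligation, PCR amplification and Illumina NextSeq500 sequencing. Binding signal is the quotient of each hexamer's read frequency for a factor and its frequency for the tag-only sample.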

EHF = target: T2, EHF (Homo sapiens, UniProt Q9NZC4 1-300)
T2 sequence: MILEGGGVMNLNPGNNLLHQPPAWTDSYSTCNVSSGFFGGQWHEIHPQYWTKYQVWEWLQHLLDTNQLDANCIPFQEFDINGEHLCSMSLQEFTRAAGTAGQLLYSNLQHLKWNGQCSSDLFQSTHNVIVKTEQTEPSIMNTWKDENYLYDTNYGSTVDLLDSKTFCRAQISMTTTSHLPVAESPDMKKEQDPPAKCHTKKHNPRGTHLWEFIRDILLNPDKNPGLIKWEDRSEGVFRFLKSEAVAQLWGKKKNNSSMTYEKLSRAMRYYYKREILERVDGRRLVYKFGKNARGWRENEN
Summary of the method: as §1

SPIB = SPIB (Homo sapiens, UniProt Q01892 1-262)
Chain of SPIB (Q01892 whole entry): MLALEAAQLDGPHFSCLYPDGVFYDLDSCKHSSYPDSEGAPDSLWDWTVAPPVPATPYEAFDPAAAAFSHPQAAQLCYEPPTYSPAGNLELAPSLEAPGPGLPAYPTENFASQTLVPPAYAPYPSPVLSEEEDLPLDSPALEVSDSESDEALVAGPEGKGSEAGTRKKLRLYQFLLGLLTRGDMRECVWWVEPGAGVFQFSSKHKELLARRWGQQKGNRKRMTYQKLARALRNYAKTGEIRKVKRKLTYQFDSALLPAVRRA
Summary of the method: as §1

ETV5 = ETV5 (Homo sapiens, UniProt P41161 1-510)
Chain of ETV5 (P41161 whole entry): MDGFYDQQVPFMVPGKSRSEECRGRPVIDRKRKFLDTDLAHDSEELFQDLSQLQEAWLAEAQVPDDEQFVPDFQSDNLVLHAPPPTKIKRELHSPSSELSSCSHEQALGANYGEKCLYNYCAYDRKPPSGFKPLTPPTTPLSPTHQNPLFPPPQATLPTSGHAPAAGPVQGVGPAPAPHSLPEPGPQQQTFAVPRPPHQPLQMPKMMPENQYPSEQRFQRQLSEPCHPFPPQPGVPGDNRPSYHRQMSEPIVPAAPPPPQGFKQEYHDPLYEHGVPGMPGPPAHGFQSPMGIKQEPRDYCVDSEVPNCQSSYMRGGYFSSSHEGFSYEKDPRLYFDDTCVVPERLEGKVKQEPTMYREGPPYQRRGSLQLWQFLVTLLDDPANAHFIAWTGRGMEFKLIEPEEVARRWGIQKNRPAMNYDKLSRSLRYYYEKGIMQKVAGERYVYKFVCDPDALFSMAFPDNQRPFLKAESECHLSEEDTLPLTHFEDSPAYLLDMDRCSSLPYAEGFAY
Summary of the method: as §1

ETV1 = ETV1 (Homo sapiens, UniProt P50549 1-477)
Chain of ETV1 (P50549 whole entry): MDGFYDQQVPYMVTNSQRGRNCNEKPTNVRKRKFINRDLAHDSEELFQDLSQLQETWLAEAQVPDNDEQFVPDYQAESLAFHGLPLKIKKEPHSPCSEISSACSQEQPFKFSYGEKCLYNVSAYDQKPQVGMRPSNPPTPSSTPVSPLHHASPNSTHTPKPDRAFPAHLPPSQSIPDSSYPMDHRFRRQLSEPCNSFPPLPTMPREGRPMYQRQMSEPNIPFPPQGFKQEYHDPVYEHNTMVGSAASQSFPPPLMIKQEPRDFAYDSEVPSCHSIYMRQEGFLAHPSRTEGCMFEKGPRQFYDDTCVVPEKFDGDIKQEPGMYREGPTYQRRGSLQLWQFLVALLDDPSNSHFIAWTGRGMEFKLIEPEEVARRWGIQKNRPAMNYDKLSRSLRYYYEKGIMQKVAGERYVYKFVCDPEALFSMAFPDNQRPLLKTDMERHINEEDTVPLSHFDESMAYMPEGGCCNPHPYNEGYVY
Summary of the method: as §1

ETV3L = target: T3, ETV3L (Homo sapiens, UniProt Q6ZN32 1-361)
T3 sequence: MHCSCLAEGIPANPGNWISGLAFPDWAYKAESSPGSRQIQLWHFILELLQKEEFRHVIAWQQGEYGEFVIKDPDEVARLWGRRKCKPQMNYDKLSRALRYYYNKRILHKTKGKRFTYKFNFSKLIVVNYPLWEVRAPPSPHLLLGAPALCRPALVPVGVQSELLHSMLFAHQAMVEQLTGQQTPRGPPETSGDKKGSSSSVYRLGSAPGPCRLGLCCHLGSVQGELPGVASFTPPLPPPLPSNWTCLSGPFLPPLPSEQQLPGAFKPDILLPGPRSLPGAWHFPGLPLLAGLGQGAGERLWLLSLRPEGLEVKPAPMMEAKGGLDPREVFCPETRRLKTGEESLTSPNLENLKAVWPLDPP
Summary of the method: as §1

ETS2 = target: T4, ETS2 (Homo sapiens, UniProt P15036 1-469)
T4 sequence: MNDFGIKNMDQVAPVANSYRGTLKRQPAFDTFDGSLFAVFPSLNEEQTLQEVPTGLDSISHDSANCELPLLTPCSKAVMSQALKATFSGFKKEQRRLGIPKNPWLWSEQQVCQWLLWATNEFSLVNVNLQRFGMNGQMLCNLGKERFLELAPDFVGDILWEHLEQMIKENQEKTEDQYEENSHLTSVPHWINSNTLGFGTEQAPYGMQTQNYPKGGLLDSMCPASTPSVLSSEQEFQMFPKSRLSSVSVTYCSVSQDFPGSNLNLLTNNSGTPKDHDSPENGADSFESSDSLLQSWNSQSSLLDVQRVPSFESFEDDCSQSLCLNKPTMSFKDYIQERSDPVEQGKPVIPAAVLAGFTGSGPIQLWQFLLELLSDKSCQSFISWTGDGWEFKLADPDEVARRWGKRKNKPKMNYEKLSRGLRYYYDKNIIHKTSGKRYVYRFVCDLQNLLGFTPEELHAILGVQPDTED
Summary of the method: as §1

SPDEF = target: T5, SPDEF (Homo sapiens, UniProt O95238 1-335)
T5 sequence: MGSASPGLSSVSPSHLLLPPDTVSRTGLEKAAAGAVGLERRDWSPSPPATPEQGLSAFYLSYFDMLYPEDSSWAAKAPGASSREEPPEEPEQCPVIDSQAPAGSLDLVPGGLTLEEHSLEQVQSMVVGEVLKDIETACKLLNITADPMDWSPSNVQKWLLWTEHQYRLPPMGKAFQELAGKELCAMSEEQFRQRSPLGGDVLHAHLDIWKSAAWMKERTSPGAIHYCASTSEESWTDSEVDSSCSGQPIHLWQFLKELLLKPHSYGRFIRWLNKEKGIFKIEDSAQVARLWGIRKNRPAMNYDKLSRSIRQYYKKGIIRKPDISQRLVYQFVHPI
Summary of the method: as §1

ETV7 = target: T6, ETV7 (Homo sapiens, UniProt Q9Y603 1-341)
T6 sequence: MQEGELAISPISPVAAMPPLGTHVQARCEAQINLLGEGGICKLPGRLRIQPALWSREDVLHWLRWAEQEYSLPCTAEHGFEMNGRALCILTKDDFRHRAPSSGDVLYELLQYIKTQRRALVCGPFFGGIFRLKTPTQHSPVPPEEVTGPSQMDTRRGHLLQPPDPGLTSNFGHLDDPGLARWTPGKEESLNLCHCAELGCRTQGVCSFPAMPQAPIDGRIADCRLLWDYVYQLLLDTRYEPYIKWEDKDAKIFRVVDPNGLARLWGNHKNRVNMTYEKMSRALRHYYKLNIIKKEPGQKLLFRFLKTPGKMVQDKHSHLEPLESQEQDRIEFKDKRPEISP
Summary of the method: as §1

ETV3 = target: T7, ETV3 (Homo sapiens, UniProt P41162-2 1-143)
T7 sequence: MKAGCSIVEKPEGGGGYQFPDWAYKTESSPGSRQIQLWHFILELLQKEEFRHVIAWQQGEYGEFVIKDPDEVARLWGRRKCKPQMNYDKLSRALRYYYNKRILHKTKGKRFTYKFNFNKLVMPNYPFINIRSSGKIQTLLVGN
Summary of the method: as §1

ETV6 = ETV6 (Homo sapiens, UniProt P41212 1-452)
Chain of ETV6 (P41212 whole entry): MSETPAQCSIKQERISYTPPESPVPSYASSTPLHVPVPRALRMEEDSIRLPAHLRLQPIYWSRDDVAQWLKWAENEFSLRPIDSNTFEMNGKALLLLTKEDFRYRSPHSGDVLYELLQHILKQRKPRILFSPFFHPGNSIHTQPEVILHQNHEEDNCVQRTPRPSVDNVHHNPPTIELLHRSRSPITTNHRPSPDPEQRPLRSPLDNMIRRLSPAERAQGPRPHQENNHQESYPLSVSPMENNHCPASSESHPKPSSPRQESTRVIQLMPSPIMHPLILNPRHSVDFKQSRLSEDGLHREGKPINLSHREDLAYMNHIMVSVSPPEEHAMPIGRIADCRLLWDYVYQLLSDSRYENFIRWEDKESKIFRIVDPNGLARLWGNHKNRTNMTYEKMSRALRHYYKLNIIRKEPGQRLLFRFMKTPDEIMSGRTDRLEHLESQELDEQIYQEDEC
Summary of the method: as §1

ELK1 = target: T8, ELK1 (Homo sapiens, UniProt P19419 1-428)
T8 sequence: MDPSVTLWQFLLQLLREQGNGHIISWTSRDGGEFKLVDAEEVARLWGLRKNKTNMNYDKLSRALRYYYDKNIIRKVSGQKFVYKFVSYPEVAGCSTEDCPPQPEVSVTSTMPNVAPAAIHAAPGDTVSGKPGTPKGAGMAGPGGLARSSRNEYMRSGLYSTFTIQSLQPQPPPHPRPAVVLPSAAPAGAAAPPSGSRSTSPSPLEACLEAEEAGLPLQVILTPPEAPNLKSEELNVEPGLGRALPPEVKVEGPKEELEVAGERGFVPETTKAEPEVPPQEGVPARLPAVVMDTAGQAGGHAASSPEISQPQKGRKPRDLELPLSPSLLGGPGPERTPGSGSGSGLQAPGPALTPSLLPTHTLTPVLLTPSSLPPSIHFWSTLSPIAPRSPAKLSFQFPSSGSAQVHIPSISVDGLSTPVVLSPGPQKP
Summary of the method: as §1

GABPA = target: T9, GABPA (Homo sapiens, UniProt Q06546 1-454)
T9 sequence: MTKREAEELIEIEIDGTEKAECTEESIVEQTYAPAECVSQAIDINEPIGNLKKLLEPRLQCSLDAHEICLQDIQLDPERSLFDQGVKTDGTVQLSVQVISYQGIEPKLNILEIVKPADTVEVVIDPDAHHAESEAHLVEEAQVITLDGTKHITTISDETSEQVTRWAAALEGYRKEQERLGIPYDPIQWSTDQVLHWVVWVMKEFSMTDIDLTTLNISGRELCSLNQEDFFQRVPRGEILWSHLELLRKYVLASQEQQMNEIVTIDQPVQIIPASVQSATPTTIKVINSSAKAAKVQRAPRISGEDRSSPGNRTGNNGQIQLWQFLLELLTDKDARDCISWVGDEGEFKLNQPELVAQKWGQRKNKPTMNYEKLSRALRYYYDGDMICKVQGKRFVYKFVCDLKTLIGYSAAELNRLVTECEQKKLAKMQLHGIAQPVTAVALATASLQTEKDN
Summary of the method: as §1

ELF1 = ELF1 (Homo sapiens, UniProt P32519 1-619)
Chain of ELF1 (P32519 whole entry): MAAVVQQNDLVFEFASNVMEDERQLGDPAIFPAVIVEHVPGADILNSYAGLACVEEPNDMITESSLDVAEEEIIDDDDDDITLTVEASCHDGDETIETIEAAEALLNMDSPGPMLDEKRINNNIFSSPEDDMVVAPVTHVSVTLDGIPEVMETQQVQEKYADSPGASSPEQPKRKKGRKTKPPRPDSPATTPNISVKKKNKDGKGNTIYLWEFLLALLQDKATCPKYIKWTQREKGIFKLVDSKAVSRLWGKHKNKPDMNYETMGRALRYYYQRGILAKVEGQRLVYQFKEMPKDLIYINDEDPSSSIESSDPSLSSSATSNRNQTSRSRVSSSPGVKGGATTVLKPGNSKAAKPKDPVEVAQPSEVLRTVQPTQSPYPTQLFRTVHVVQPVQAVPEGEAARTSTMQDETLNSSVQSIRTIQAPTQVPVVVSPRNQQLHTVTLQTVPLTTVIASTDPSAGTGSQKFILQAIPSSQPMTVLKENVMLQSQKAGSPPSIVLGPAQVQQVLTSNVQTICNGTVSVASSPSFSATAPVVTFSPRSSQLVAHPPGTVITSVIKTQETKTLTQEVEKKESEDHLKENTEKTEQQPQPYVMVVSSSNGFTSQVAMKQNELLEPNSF
Summary of the method: as §1

ELK4 = target: T10, ELK4 (Homo sapiens, UniProt P28324-2 1-405)
T10 sequence: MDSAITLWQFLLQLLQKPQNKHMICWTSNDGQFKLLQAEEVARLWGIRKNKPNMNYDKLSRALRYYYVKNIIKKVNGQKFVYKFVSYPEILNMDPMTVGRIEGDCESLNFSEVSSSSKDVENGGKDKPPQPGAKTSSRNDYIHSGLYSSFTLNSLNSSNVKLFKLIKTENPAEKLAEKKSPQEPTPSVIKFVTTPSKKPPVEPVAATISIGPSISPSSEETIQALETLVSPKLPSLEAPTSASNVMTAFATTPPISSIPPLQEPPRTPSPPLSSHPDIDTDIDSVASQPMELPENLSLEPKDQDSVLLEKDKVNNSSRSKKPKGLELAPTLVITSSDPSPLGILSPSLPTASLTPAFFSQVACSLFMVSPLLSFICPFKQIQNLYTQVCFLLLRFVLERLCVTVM
Summary of the method: as §1

ELF3 = target: T11, ELF3 (Homo sapiens, UniProt P78545 1-371)
T11 sequence: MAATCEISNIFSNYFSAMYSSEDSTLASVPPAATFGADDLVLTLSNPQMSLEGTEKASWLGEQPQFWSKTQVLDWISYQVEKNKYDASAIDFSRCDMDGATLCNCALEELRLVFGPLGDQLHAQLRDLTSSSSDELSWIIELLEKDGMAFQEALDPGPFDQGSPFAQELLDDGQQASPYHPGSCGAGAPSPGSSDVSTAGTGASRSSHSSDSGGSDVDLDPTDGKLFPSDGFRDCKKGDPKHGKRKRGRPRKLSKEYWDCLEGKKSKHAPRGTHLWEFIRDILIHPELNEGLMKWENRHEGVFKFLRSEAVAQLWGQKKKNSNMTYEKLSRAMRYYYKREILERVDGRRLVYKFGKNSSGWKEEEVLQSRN
Summary of the method: as §1

ERF = target: T12, ERF (Homo sapiens, UniProt P50548 1-548)
T12 sequence: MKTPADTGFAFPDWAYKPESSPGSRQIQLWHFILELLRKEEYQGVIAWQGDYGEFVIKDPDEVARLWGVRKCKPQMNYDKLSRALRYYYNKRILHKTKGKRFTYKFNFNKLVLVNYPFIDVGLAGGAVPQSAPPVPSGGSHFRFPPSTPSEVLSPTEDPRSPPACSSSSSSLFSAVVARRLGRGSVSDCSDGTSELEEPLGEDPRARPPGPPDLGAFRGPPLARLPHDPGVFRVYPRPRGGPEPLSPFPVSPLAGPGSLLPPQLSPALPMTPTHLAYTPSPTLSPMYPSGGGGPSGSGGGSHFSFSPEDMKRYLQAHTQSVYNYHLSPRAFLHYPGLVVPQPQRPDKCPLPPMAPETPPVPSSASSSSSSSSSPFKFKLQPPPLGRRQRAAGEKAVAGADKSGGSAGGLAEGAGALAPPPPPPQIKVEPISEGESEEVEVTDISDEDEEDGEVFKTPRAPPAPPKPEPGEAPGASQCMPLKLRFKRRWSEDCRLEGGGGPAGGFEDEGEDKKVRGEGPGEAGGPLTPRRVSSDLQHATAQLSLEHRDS
Summary of the method: as §1

| Sequence | binding signal (ERG) | binding signal (EHF) | binding signal (SPIB) | binding signal (ETV5) | binding signal (ETV1) | binding signal (ETV3L) | binding signal (ETS2) | binding signal (SPDEF) | binding signal (ETV7) | binding signal (ETV3) | binding signal (ETV6) | binding signal (ELK1) | binding signal (GABPA) | binding signal (ELF1) | binding signal (ELK4) | binding signal (ELF3) | binding signal (ERF) |
| --- | --- | --- | --- | --- | --- | --- | --- | --- | --- | --- | --- | --- | --- | --- | --- | --- | --- |
| AGGATG | 1.1 fold enrichment (6-mer frequency, TF over GST control) | 1.09 fold enrichment (6-mer frequency, TF over GST control) | 1.1 fold enrichment (6-mer frequency, TF over GST control) | 1.09 fold enrichment (6-mer frequency, TF over GST control) | 1.05 fold enrichment (6-mer frequency, TF over GST control) | 1.06 fold enrichment (6-mer frequency, TF over GST control) | 1.07 fold enrichment (6-mer frequency, TF over GST control) | 1.51 fold enrichment (6-mer frequency, TF over GST control) | 1.04 fold enrichment (6-mer frequency, TF over GST control) | 1.13 fold enrichment (6-mer frequency, TF over GST control) | 1.08 fold enrichment (6-mer frequency, TF over GST control) |  |  |  |  |  |  |
| CGAATC | 1.05 fold enrichment (6-mer frequency, TF over GST control) | 1.06 fold enrichment (6-mer frequency, TF over GST control) | 1.13 fold enrichment (6-mer frequency, TF over GST control) | 1.07 fold enrichment (6-mer frequency, TF over GST control) | 1.02 fold enrichment (6-mer frequency, TF over GST control) | 1 fold enrichment (6-mer frequency, TF over GST control) |  | 1.12 fold enrichment (6-mer frequency, TF over GST control) | 1.02 fold enrichment (6-mer frequency, TF over GST control) |  | 1.01 fold enrichment (6-mer frequency, TF over GST control) | 1.01 fold enrichment (6-mer frequency, TF over GST control) | 1.14 fold enrichment (6-mer frequency, TF over GST control) | 1 fold enrichment (6-mer frequency, TF over GST control) | 1.09 fold enrichment (6-mer frequency, TF over GST control) | 1.11 fold enrichment (6-mer frequency, TF over GST control) | 1.15 fold enrichment (6-mer frequency, TF over GST control) |
